Source: PubChem BioAssay (National Center for Advancing Translational Sciences (NCATS))
TDP1 block: inhibitors of human tyrosyl-DNA phosphodiesterase TDP1 | recombinant TDP1, AlphaScreen DNA substrate cleavage | AID 485290 | Potency, µM (top dose mostly 130 µM), hits mostly inhibitors | hit rate 0.28% among 350,000; note: nearly all actives have a fitted effect of over 40% in size
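Signal: AlphaScreen proximity between streptavidin donor and anti-FITC acceptor beads on intact substrate. Reaction: Tdp1 1 nM, substrate 15 nM final, 5 min RT after 15 min compound preincubation.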
WRN inhibitor: blocks human WRN helicase; Q14191; WRN helicase unwinding, fluorescent forked duplex, kinetic; AID 651768; Potency, µM (series often up to 114 µM), usual class: inhibitors; hit rate 0.46% among 360,000; note: nearly all actives have a fitted effect of over 55% in size
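WRN at 20 nM final was preincubated with compound for 15 min at room temperature; reaction started with 100 nM forked duplex oligonucleotide carrying fluorophore and quencher plus 2 mM ATP (final). Unwinding followed kinetically by red fluorescence (ex 525/em 598 nm).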
PI5P4K alpha inh: PI5P4K alpha (human) kinase inhibition; AID 652105; hit rate 1.2% among 330,000; P48426; PI5P4Kalpha enzyme, ADP-Glo luminescence, 60 min; active compounds read low; max response, %; active = max response of -50% or lower; inconclusive = between -30% and -50%; inactive = -30% or higher; note: value at the top dose of about 77 µM
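Quantitative HTS of the MLSMR library against PI5P4Kalpha with substrate. ATP added last at 5 microM final; room temperature, 60 minutes. Remaining ATP depleted, ADP converted and read as luminescence.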
Tb PFK block: inhibitors of T. brucei phosphofructokinase; O15648; T. brucei PFK, ADP-Glo luminescence; Potency, µM (series often up to 57.5 µM), hits mostly inhibitors; hit rate 0.17% among 330,000; note: nearly all actives have a fitted effect of over 60% in size
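Activity is normalized to no-enzyme wells (full inhibition) and 1.25 nM enzyme wells (no inhibition). Reaction: 0.5 mM F6P, 0.1 mM ATP, 45 min RT, ADP-Glo luminescence; concentration-response curves fitted and classed by quality.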
PGK inhibitor: inhibitors of T. brucei phosphoglycerate kinase. AID 602233. P07378. PGK/GAPDH coupled, Kinase-Glo luminescence, 60 min. hit rate 0.043% among 380,000. Potency, µM (titrated, usually from 57.5 µM), hits mostly inhibitors; note: nearly all actives have a fitted effect of over 60% in size
Target sequence (P07378 whole entry, looked up): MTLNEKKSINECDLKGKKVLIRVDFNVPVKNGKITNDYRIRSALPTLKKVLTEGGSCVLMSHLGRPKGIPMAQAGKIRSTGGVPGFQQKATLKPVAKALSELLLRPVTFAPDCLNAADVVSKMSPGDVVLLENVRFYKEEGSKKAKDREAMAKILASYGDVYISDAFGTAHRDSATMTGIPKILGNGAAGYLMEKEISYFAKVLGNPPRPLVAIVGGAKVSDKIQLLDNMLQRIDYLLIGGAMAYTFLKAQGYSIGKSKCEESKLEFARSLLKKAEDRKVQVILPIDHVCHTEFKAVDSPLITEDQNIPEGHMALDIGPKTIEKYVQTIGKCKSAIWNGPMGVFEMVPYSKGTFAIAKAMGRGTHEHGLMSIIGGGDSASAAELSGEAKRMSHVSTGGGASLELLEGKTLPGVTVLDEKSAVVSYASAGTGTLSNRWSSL
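Recombinant glycosomal PGK reaction used 1,3-bisphosphoglycerate generated in-well by GAPDH (100nM final) in 100mM TEA pH 7.6, 5mM MgCl2, 0.01% Tween-20. After 60 minutes at room temperature, ATP was read by Kinase-Glo Plus luminescence end-point.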
FEN1 inh: blocks human flap endonuclease 1; hit rate 0.35% among 390,000; Potency, µM (series often up to 114 µM), hits mostly inhibitors; Recombinant FEN1 flap cleavage, fluorescence, 15 min; AID 588795; P39748; note: nearly all actives have a fitted effect of over 65% in size
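Recombinant FEN1 (10 nM) was preincubated with pin-transferred compounds for 15 min at room temperature, then flap DNA substrate (50 nM final) was added. Plates were read at 0 and 15 min, and normalized concentration–response data were fitted to a four-parameter Hill equation.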
Numbers stand for hits; - = inactive; ? = inconclusive; . = no result shown; [ ] = remark or other dose. Only some compounds are listed: those with a hit (about 1.5% of all), similar ones and a draw of the others. Unless noted, calls come from the whole dose curve; as a rule, active = well fitted curve in the direction sought with a large enough effect; inconclusive = small, poorly fitted or top-dose-only effect, or another doubt; inactive = no such curve, though single readings can be large; an effect the other way counts as inactive or inconclusive.

SMILES	TDP1 block	WRN inhibitor	PI5P4K alpha inh	Tb PFK block	PGK inhibitor	FEN1 inh
CCC(=O)OC1(C)C(=O)C=C2C=C(c3ccsc3)OC=C2C1=O (centres undefined)	-	?	-73	-	-	40µM
CC[C@H](C)/C=C(C)/C=C/C1=CC2=CC(=O)[C@]3(C)OC(=O)[C@@H](C(C)=O)[C@@H]3C2=CO1	-	-	-60	-	-	-
O=C(NN=C1c2ccccc2-c2ccccc21)c1ccccc1Br	-	-	.	-[0.46 µM]	-	-
COc1cc(F)c(S(=O)(=O)N2CCN(S(=O)(=O)c3ccco3)CC2)c(F)c1	-	.	.	.	.	.
O=C(c1cc2ncc(Br)cn2n1)N1CCN(C(=O)c2ccco2)CC1	22µM	?	-	?	-	-
Nc1c(/C=C2/C=CC(=O)C(O)=C2)c(=O)nc2sc(CC(=O)N3CCCC3)nn12	?	40µM	-56	?	?	?
Cc1cccc(Nc2c(-c3ccsc3)nc3nc(C)cc(C)n23)c1	-	.	.	.	-	-
CCN(Cc1ccccc1)S(=O)(=O)c1ccccc1Br	-	-	-	-	-	-
O=C1C(=Cc2ccccc2O)SC(=S)N1CCCN1CCOCC1	.	-	-69	.	-	.
COc1ccc(/C=C/c2ccc3ccccc3[n+]2C)cc1OC	.	-	-	-	-	-
Cc1cccc(C(=O)Oc2ccc(/C=N/NC(=O)c3ccncc3)cc2)c1	-	-	-	-	-	-
CC1=C(c2ccccc2)[N+](=O)C2(CCCC2)N1[O-]	-	-	.	-	-	-
S=c1[nH]nc(Nc2cccc3ccccc23)s1	-	?	-74	?	-	-
Fc1ccc(CNc2ccc(N3CCN(Cc4ccccc4)CC3)cc2)cc1	-	-	-	-	-	-
NS(=O)(=O)c1ccc(N=Nc2c(=O)[nH]n3c(=O)c4c([nH]c23)CCCC4)cc1	-	-	-62	-	-	?
CCCSc1nc(C)c2cc(C)cc(C)c2n1	-	-	-	-	-	-
CSc1nc(N)c2c3c(sc2n1)CN(C)CC3	.	-	-	-	-	-
CC1=NN(c2nc(-c3ccc(C)cc3)cs2)C(=O)C1N=Nc1cccc(O)c1 (centres undefined)	-	-	-71	-	-	-
COc1cc(OC)cc(-c2nnc3n2N=C(c2cc(OC)ccc2OC)CS3)c1	-	.	.	.	.	.
Cc1cccc(-n2c(-c3ccncc3)n[nH]c2=S)c1C	18µM	-	-	-	-	-
CC(C)CC(O)C(=O)Nc1cc(C(F)(F)F)ccc1Cl (centres undefined)	-	.	.	.	.	.
Nc1nc2[nH]cc(CCc3ccc(C(=O)N[C@@H](CCC(=O)O)C(=O)O)cc3)c2c(=O)[nH]1	.	.	.	.	.	-
O=C1c2ccccc2-c2onc3ccc(NCCCn4ccnc4)c1c23	-	32µM	.	-	-[11.5 µM]	16µM
NCCCC[C@H](NC(=O)[C@@H]1CCCN1C(=O)[C@H](CO)NC(=O)[C@H](CC(=O)O)NC(=O)CNC(=O)[C@H](CCCN=C(N)N)NC(=O)CN)C(=O)O	-	.	.	.	.	.
Cc1ccc(Nc2nc(NCc3ccco3)nc3nccnc23)cc1	-	.	.	.	.	-
SMILES	TDP1 block	WRN inhibitor	PI5P4K alpha inh	Tb PFK block	PGK inhibitor	FEN1 inh
O=C1N(Cc2ccccc2)CC2(Br)COCOC12O (centres undefined)	.	18µM	-62	.	-	-
COc1ccc(N=Cc2ccccc2O)cc1	.	-	-	.	-	-
S=C(Nc1ccc(N2CCOCC2)cc1)Nc1ccc2nc(-c3ccco3)c(-c3ccco3)nc2c1	-	-[11.6 µM]	-78	-	-	-
O=C1c2cc(O)cc(O)c2C(=O)c2c1cc(O)c([C@@H](CO)CCO)c2O	.	-[11.6 µM]	-51	.	-	?
O=[N+]([O-])c1ccc2c(c1)C=CC2	.	.	.	.	.	-
Cc1ccc(-n2nc3c(N4CCC(C(=O)NCc5cccc(F)c5)CC4)nnc(C)c3c2C)cc1	40µM	-	-	-	-	-
Cc1cccc(OC(=O)Nc2ccc(C(=O)O)c(O)c2)c1	.	-	-54	.	-	.
O=C(C[N+]12CN3CN(CN(C3)C1)C2)c1ccc(I)cc1	.	.	.	.	.	-
CN(Cc1ccccc1)c1ccc(/C=C/c2sc3ccccc3[n+]2C)cc1	.	.	.	.	.	40µM
